High-throughput results deposited in PubChem BioAssay by National Center for Advancing Translational Sciences (NCATS).
A selection: hits, their analogues and other compounds. The true share with any hit is near 19%.
Marburg entry inh: blocks Marburg virus binding to or entry into cells; Marburg virus pseudotyped entry inhibition, cell reporter; Potency, µM (titrated, usually from 37.8 µM), for the others: at the highest dose activity change, negative = inhibition, most hits filed as inhibitors; hit rate 1.8% among 300,000; AID 540276; calls by dose curve; tested in HEK293 cells; further: potency means the concentration at half of the fitted maximal effect; on the % scale 0 is the no-effect control and ±100 the full control effect
Shiga toxin inh: blocks Shiga toxin action in Vero cells. AID 2315. hit rate 9.2% among 290,000. Vero cells, Shiga toxin protein synthesis inhibition reporter. inhibition, % at 38.7 µM; in the data active means inhibition mostly above about 28%, no sharp cut-off; inactive means mostly below about 43%; further: 0% is about no effect
Pf growth 48h: inhibits P. falciparum growth in the first generation, 48 h; hit rate 5.9% among 310,000; AID 504832; P. falciparum luciferase growth in erythrocytes, 48 h; Potency, µM (highest dose often 28.7 µM), without a hit: at the highest dose activity change, negative = inhibition, most hits filed as inhibitors; further: potency means the concentration at half of the fitted maximal effect; on the % scale 0 is the no-effect control and ±100 the full control effect
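Cell-based growth assay: transgenic P. falciparum expressing firefly luciferase, cultured in red cells within RPMI 1640 containing 0.5% w/v Albumax, 24 mM bicarbonate and gentamycin. A drop in luciferase activity indicates inhibition.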
CHX counter: counter-screen for Shiga toxin inhibitors: cycloheximide protein synthesis inhibition; hit rate 12% among 300,000; cell reporter, cycloheximide protein synthesis inhibition counterscreen; max response, %; in the data active means max response mostly above about 13%, no sharp cut-off; inactive means mostly below about 14%; further: read at 38.3 µM for the half of the compounds with a filed dose; 0% is about no effect
Pf growth 96h: P. falciparum growth inhibition at 96 hours. P. falciparum luciferase reporter growth, 96 h. Potency, µM (highest dose often 28.7 µM), for the others: at the highest dose activity change, negative = inhibition, actives largely listed as inhibitors. hit rate 6.9% among 320,000. AID 504834; further: potency means the concentration at half of the fitted maximal effect; on the % scale 0 is the no-effect control and ±100 the full control effect
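Parasite growth measured via integrated firefly luciferase reporter in P. falciparum. Infected erythrocytes at 2% hematocrit, 0.05% parasitemia final were treated 96 hours at 37 C under 5% CO2, and luminescence was read.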
Lassa entry inh: blocks Lassa virus binding to or entry into cells; Lassa virus pseudotype entry inhibition, cell reporter; Potency, µM (top dose mostly 37.9 µM), inactives show top-dose activity change, negative = inhibition, most hits filed as inhibitors; hit rate 1.2% among 300,000; calls by dose curve; tested in HEK293 cells; further: potency means the concentration at half of the fitted maximal effect; on the % scale 0 is the no-effect control and ±100 the full control effect; nearly all actives have a fitted effect of over 50% in size
* = called active by the depositor; i = inactive; ? = inconclusive; / = no result shown; [ ] = another dose, or the depositor's remark. Unless noted, the call rests on the fitted dose curve; in most records, active means well fitted inhibition curve with a large enough effect; inconclusive means small, poorly fitted or top-dose-only effect, or another doubt; inactive means no such curve, though single readings can be large or run the other way.

SMILES	Marburg entry inh	Shiga toxin inh	Pf growth 48h	CHX counter	Pf growth 96h	Lassa entry inh
COc1ccc(-c2noc(-c3ccc(NCc4cccnc4)c([N+](=O)[O-])c3)n2)cc1	15%[46.1 µM]	/	/	/	/	10%[46.1 µM]
CN(c1ccccc1)S(=O)(=O)c1cccc(NC(=O)c2cc(=O)c3ccccc3o2)c1	13µM*	15	?	1	10µM*	?
CCC(=O)N1CCc2cc(S(=O)(=O)NC(Cc3ccccc3)C(=O)NCc3ccccc3OC)ccc21 (stereo unspecified)	-1%[46.1 µM]	/	/	/	/	-16%[46.1 µM]
CC(C)(CC(=O)OCC(=O)Nc1ccccc1F)CC1=NS(=O)(=O)c2ccccc2N1	?	-3	?	-4	12µM*	-28%[46.1 µM]
Cc1cccc(NC(=O)Cn2nnc3ccccc32)c1	?	136*	57%	44*	?	28%
Cc1ccc(-c2csc(NC(=O)c3c(C)noc3C)n2)cc1	/	/	14%	/	42%	/
Cc1ccc(-n2nc3c(=O)n(CCCC(=O)N4CCC(C(N)=O)CC4)nc(C)c3c2C)cc1	/	-4	10µM*	7	?	/
O=C(CN1CCCCCC1)OCCN=C1NS(=O)(=O)c2ccccc21	?	-4	9%	-3	20%	9%
CC(C)C(NCC(=O)Nc1ccccc1C(=O)NC1CC1)c1ccccc1 (stereo unspecified)	-1%[46.1 µM]	/	/	/	/	-22%[46.1 µM]
COc1ccc(CN(C)C(=O)c2ccccc2OCc2c(C)noc2C)cc1OC	/	/	?	/	-1%	/
O=C(O)Cc1sc(Nc2ccc(Cl)cc2)nc1-c1cccs1	?	75*	82%	47*	95%	11%[46.1 µM]
Cc1cccc(Cl)c1OCCCN1CCOCC1	-2%	49*	13%	21*	3.7µM*	21%
O=C(Nc1ccc(F)cc1F)c1cc(Cl)sc1Cl	?	86	/	30*	11%	?
CCNC(=S)N/N=C/c1cccc(OCc2c(F)cccc2Cl)c1	?	33	?	18	?	9.2µM*
CCC(=O)Nc1nnc(/C=C/c2ccc(OC)cc2)s1	-7%[46.1 µM]	55*	26%	32*	30%	?
Cc1ccc(S(=O)(=O)c2cc3cc(Br)ccc3oc2=O)cc1	-7%	7	35%	6	1.7µM*	-26%
CC(=O)NC1=NN(C(C)=O)C(C)(CCS(=O)(=O)c2ccc(Br)cc2)S1 (stereo unspecified)	0%	-7	0%	-1	?	9%
Cc1ccc(NC(=O)CN2C(=O)C3C4C=CC(C4)C3C2=O)cc1 (stereo unspecified)	3%[46.1 µM]	10	152%	16	1%	-1%
COc1ccc(CN2C(=O)c3cccnc3C2=O)cc1S(=O)(=O)N(C)c1ccc(C)cc1	/	-8	36%	-3	-32%	/
OC(CNCc1ccccc1)(c1ccccc1)c1ccccc1	/	8	13µM*	7	8.3µM*	/
COc1ccccc1C(=O)O/N=C(\N)c1ccccc1Cl	?	119*	192%	55*	5%	?
COc1ccc(N2CC(C(=O)N/N=C/c3ccccc3)CC2=O)cc1 (stereo unspecified)	?	2	6%	-2	-20%	-6%[46.1 µM]
O=C(NCC1OCCCN1S(=O)(=O)c1ccc(F)cc1)C(=O)NC1CCCC1 (stereo unspecified)	21%	-29	-19%	-2	1%	?
O=C(Nc1ccc(-c2ccccc2)cc1)c1ccco1	?	-3	-16%	2	4.7µM*	0%[46.1 µM]
Cc1ccc(N(C)S(=O)(=O)c2ccc(-c3cnc(C4CC4)o3)cc2)cc1	/	7	?	-3	?	1.4µM*
SMILES	Marburg entry inh	Shiga toxin inh	Pf growth 48h	CHX counter	Pf growth 96h	Lassa entry inh
O=C1c2ccccc2C(Nc2ccc(S(=O)(=O)N3CCCCC3)cc2)N1Cc1ccco1 (stereo unspecified)	6%	3	/	-4	?	/
CCOC(=O)c1cccc(C2=CC(=O)C[C@H](c3ccc(OC)c(OC)c3)C2)c1	/	/	10µM*	/	?	/
CCOc1ccc(/C=N/NC(=O)CN2CCSCC2)cc1	?	-7	10%	10	?	29%
O=C(CSc1nc2ccccc2c(=O)[nH]1)c1cccs1	-1%	10	-3%	10	?	15%
CC(=O)NC1=NN(C(C)=O)C(c2ccc(C(C)C)cc2)S1 (stereo unspecified)	-5%	5	8%	16*	-28%	10%
Cc1cccc(Nc2nc(N3CCOCC3)nc(N3CCOCC3)n2)c1	?	-12	?	-1	-36%	?
N#C/C(=C\c1c(N2CCN(c3ccccc3)CC2)nc2ccccn2c1=O)C(N)=O	/	50*	19%	28*	?	/
COc1cc(OC)cc(C(=O)O/N=C(\N)c2cccc(C)c2)c1	/	44	?	13	7%	/
C[C@@]12C(=O)N(Cc3ccc(-c4ccccc4)cc3)CC(=O)N1[C@H](/C=C/c1ccccc1)[C@@H]1C(=O)N(c3ccccc3)C(=O)[C@@H]12	/	-8	?	-2	-5%	/
Oc1cccc(C=NNc2ccccn2)c1	-1%	/	/	/	/	?
COc1ccc(Cc2nnc(SCC(=O)c3ccc(OC)cc3)o2)cc1	-30%	-18	-11%	-3	/	?
CC(=O)Oc1c(S(=O)(=O)c2ccccc2)c(C)nn1C(C)(C)C	-6%	-4	14%	-4	/	?
Cc1ccnc(NC(=O)c2c(O)c3ccccc3n(C)c2=O)c1	/	71*	145%	51*	-15%	/
Cc1nc2ccc(NC(=O)NCCO)cc2s1	13%	35	26%	20*	13%	4%
N#Cc1ccccc1CCN1C(=O)c2ccccc2C1=O	1%[46.1 µM]	/	-18%	41*	8%	3%[46.1 µM]
Nc1cccnc1Sc1cc(Cl)cc(Cl)c1	-29%	-39	0%	5	/	6%
O=C(COc1ccccc1)Nc1ccccc1Cl	/	108*	103%	41*	?	/
Cc1ccc(C(=O)N/N=C/c2ccc3c(c2)OCO3)o1	5%	60*	108%	63*	-18%	?
CC(C)C[C@H](NC(=O)[C@@H]1Cc2ccccc2CN1)C(=O)Nc1ccc(C(C)C)cc1	?	22	-16%	23*	?	-18%[46.1 µM]
CC(=O)Nc1ccc(-c2ccc(NC(C)=O)c(O)c2)cc1O	/	33*	109%	18*	99%	/
CC(C)CC(=O)C1CCCN(C(=O)c2ccc3oc(Cc4ccccc4)nc3c2)C1 (stereo unspecified)	-7%[46.1 µM]	-6	14%	11	18%	?
CS(=O)(=O)Cc1ccc(C(=O)NC(c2ccccc2)c2ccccc2)cc1	-12%[46.1 µM]	-3	-13%	-1	3%	-5%[46.1 µM]
Cc1ccc(NC(=O)c2cc(C(=O)c3cc(Cl)ccc3O)cn(-c3ccc(C)cc3)c2=O)cc1	?	-8	0.33µM*	-4	0.19µM*	?
Cc1ccc(-n2c(C3CC3c3ccc(Cl)cc3)n[nH]c2=S)cc1 (stereo unspecified)	3%	-16	/	-6	9.3µM*	-7%
COc1ccc(CN(C2CCCC2)S(=O)(=O)c2ccc(-n3cnnn3)cc2)cc1OC	-28%[46.1 µM]	-11	?	-2	?	2%
CS(=O)(=O)N(CCc1ccccc1)CC(=O)NCc1ccncc1	10%	3	/	-4	51%	13%
Cc1ccc(C2CC(c3cccs3)=NN2C(=O)c2ccco2)o1 (stereo unspecified)	?	10	?	2	2%	5%[46.1 µM]
O=C(CSc1nnc(-c2cccs2)o1)Oc1ccccc1	0%[46.1 µM]	/	/	/	/	?
